T1: RBFOX1 RRM (Homo sapiens, UniProt Q9NWB1 109-208)
T1 sequence: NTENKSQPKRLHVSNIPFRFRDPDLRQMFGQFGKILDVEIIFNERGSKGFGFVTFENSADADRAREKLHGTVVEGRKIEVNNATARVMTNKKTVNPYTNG

B1: UCCGUCU (DNA:RNA)
RNA: GGGAGACCGGAAUUCAGAUUGUCCUCCGUCUUUAAAUCCCGUCGUAGCCACCA
DNA 1: CAATCTGAATTCCGGTCTCCC
DNA 2: TGGTGGCTACGACGGGATT
B2: GGCAGGC (DNA:RNA)
RNA: B1 RNA with U25G, C26G, G28A, U29G, C30G, U31C
DNA 1: CAATCTGAATTCCGGTCTCCC
DNA 2: TGGTGGCTACGACGGGATT
B3: AAGCGUG (DNA:RNA)
RNA: GGGAGACCGGAAUUCAGAUUGUCCAAGCGUGUUAAAUCCCGUCGUAGCCACCA
DNA 1: CAATCTGAATTCCGGTCTCCC
DNA 2: TGGTGGCTACGACGGGATT
B4: UUGAUCA (DNA:RNA)
RNA: B1 RNA with C26U, C27G, G28A, U31A
DNA 1: CAATCTGAATTCCGGTCTCCC
DNA 2: TGGTGGCTACGACGGGATT
B5: GGGCUGG (DNA:RNA)
RNA: B3 RNA with A25G, A26G, G29U, U30G
DNA 1: CAATCTGAATTCCGGTCTCCC
DNA 2: TGGTGGCTACGACGGGATT
B6: AACCGCC (DNA:RNA)
RNA: B3 RNA with G27C, U30C, G31C
DNA 1: CAATCTGAATTCCGGTCTCCC
DNA 2: TGGTGGCTACGACGGGATT
B7: UCGCAUC (DNA:RNA)
RNA: B3 RNA with A25U, A26C, G29A, G31C
DNA 1: CAATCTGAATTCCGGTCTCCC
DNA 2: TGGTGGCTACGACGGGATT
B8: UCGCAUG (DNA:RNA)
RNA: B3 RNA with A25U, A26C, G29A
DNA 1: CAATCTGAATTCCGGTCTCCC
DNA 2: TGGTGGCTACGACGGGATT
B9: UCGCAUA (DNA:RNA)
RNA: B3 RNA with A25U, A26C, G29A, G31A
DNA 1: CAATCTGAATTCCGGTCTCCC
DNA 2: TGGTGGCTACGACGGGATT
B10: GUAAGUA (DNA:RNA)
RNA: B3 RNA with A25G, A26U, G27A, C28A, G31A
DNA 1: CAATCTGAATTCCGGTCTCCC
DNA 2: TGGTGGCTACGACGGGATT
B11: UCACAAA (DNA:RNA)
RNA: B1 RNA with C27A, G28C, U29A, C30A, U31A
DNA 1: CAATCTGAATTCCGGTCTCCC
DNA 2: TGGTGGCTACGACGGGATT
B12: GAGCAAA (DNA:RNA)
RNA: B3 RNA with A25G, G29A, U30A, G31A
DNA 1: CAATCTGAATTCCGGTCTCCC
DNA 2: TGGTGGCTACGACGGGATT
B13: CUUUGUC (DNA:RNA)
RNA: B3 RNA with A25C, A26U, G27U, C28U, G31C
DNA 1: CAATCTGAATTCCGGTCTCCC
DNA 2: TGGTGGCTACGACGGGATT
B14: AUCCCAA (DNA:RNA)
RNA: B3 RNA with A26U, G27C, G29C, U30A, G31A
DNA 1: CAATCTGAATTCCGGTCTCCC
DNA 2: TGGTGGCTACGACGGGATT
B15: GGAUCCG (DNA:RNA)
RNA: B3 RNA with A25G, A26G, G27A, C28U, G29C, U30C
DNA 1: CAATCTGAATTCCGGTCTCCC
DNA 2: TGGTGGCTACGACGGGATT
B16: CGGAUCA (DNA:RNA)
RNA: B1 RNA with U25C, C26G, C27G, G28A, U31A
DNA 1: CAATCTGAATTCCGGTCTCCC
DNA 2: TGGTGGCTACGACGGGATT
B17: GGAAUCG (DNA:RNA)
RNA: B1 RNA with U25G, C26G, C27A, G28A, U31G
DNA 1: CAATCTGAATTCCGGTCTCCC
DNA 2: TGGTGGCTACGACGGGATT
B18: CGGAUCG (DNA:RNA)
RNA: B3 RNA with A25C, A26G, C28A, G29U, U30C
DNA 1: CAATCTGAATTCCGGTCTCCC
DNA 2: TGGTGGCTACGACGGGATT
B19: GGAUUCA (DNA:RNA)
RNA: B1 RNA with U25G, C26G, C27A, G28U, U31A
DNA 1: CAATCTGAATTCCGGTCTCCC
DNA 2: TGGTGGCTACGACGGGATT
B20: GGGAUCA (DNA:RNA)
RNA: B1 RNA with U25G, C26G, C27G, G28A, U31A
DNA 1: CAATCTGAATTCCGGTCTCCC
DNA 2: TGGTGGCTACGACGGGATT
B21: GGGAUCC (DNA:RNA)
RNA: B1 RNA with U25G, C26G, C27G, G28A, U31C
DNA 1: CAATCTGAATTCCGGTCTCCC
DNA 2: TGGTGGCTACGACGGGATT
B22: GGGAUCG (DNA:RNA)
RNA: B3 RNA with A25G, A26G, C28A, G29U, U30C
DNA 1: CAATCTGAATTCCGGTCTCCC
DNA 2: TGGTGGCTACGACGGGATT
B23: GGAUCGU (DNA:RNA)
RNA: B1 RNA with U25G, C26G, C27A, G28U, U29C, C30G
DNA 1: CAATCTGAATTCCGGTCTCCC
DNA 2: TGGTGGCTACGACGGGATT

Substitutions are numbered along the chain they refer to; changes in the protein carry UniProt numbers. The full ranking holds about 16,000 sequences; the median of “ka relative to ugcaugu” is about 0.0091, and the highest 2% start at about 0.032. Only a selection was taken, and the highest values are over-represented in it overall.

This test has as its target T1, RBFOX1 RRM. In words: EMSA; HiTS-Eq, 1 nM pool, 10 min; buffer printed only for the single-RNA assays: 10 mM Tris pH 7.5, 150 mM NaCl, 3.4 mM EDTA, 0.001% NP-40, 30 C. Particulars: tags: His6 N-terminal (pET28a); label: 5' 32P. Summed up: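 Purified RbFox RRM, wild type or mutant, was incubated for 10 min in 50 µL with 1 nM of a 5′-radiolabelled RNA pool carrying 7 randomized nucleotides, whose flanks were annealed to DNA oligonucleotides, over a series of increasing protein concentrations. Unbound RNA was resolved on 8% native PAGE, cut out, reverse-transcribed, barcoded by PCR and sequenced on an Illumina HiSeq 2500. Relative association constants were derived from changes in read counts for each RNA species versus the control reaction and normalised to the cognate motif.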
On the technique in general: Mobility shift assays separate free from complexed probe on a gel.
For B1, the binding signal is 0.0154 KA relative to UGCAUGU. To B2 belongs 0.0103 KA relative to UGCAUGU; to B3, 0.0169 KA relative to UGCAUGU. To B4 belongs 0.0152 KA relative to UGCAUGU. To B5 belongs 0.0301 KA relative to UGCAUGU. Regarding B6, the binding signal was 0.00718 KA relative to UGCAUGU. To B7 belongs 0.0121 KA relative to UGCAUGU; to B8, 0.809 KA relative to UGCAUGU. To B9 belongs 0.00838 KA relative to UGCAUGU; to B10, 0.00628 KA relative to UGCAUGU; to B11, 0.00202 KA relative to UGCAUGU.

In the case of B12, the binding signal was 0.00616 KA relative to UGCAUGU.

Take B13: the binding signal is 0.0202 KA relative to UGCAUGU. Regarding B14, the binding signal was 0.00187 KA relative to UGCAUGU. To B15 belongs 0.00934 KA relative to UGCAUGU; to B16, 0.0199 KA relative to UGCAUGU. To B17 belongs 0.0216 KA relative to UGCAUGU; to B18, 0.0358 KA relative to UGCAUGU; to B19, 0.0122 KA relative to UGCAUGU.

For B20, the binding signal is 0.0351 KA relative to UGCAUGU. To B21 belongs 0.0157 KA relative to UGCAUGU; to B22, 0.0449 KA relative to UGCAUGU. To B23 belongs 0.0112 KA relative to UGCAUGU.

For the origin of these results see publication PMC9911399, “Two distinct binding modes provide the RNA-binding protein RbFox with extraordinary sequence specificity”.
